IL-1B inflam inh = qHTS for Inhibitors of Inflammasome Signaling: IL-1-beta AlphaLISA Primary Screen; THP-1 LPS/ATP IL-1B secretion, AlphaLISA, 16 h; active compounds read low; activity change, % at 57.5 µM; hit rate 4.7% among 360,000; AID 743279, 2014; in the data active = activity change below about -50%; inconclusive = mostly about -30% to -49%; note: % is set by controls: 0 for no effect and ±100 for the full control effect
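THP-1 cells pretreated 1 hr with compounds (up to 57.5 uM final), then stimulated with LPS (250 ng/mL final) plus ATP (1.25 mM final); secreted IL-1B measured by AlphaLISA after 16 hr, decreased signal indicating inhibition.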
TDP1 cell CPT = qHTS for Inhibitors of human tyrosyl-DNA phosphodiesterase 1 (TDP1): qHTS in cells in presence of CPT; chicken DT40 Tdp1-/-;hTDP1 cells + 20 nM CPT, ATP luminescence, 48 h; Potency, µM (doses to about 46.2 µM), for inactives: top-dose activity change, negative = growth inhibition, most hits filed as inhibitors; hit rate 12% among 420,000; AID 686979, 2013; note: potency is the fitted concentration of half-maximal effect; % is set by controls: 0 for no effect and ±100 for the full control effect; nearly all actives have a fitted effect of over 55% in size
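Chicken DT40 Tdp1-/- cells complemented with human TDP1, 400 cells/well, exposed to compounds plus 20 nM camptothecin for at least 48 h at 37 C; viability read as ATP content by CellTiter-Glo luminescence.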
ASM inhibitor = Inhibitors of Secretory Acid Sphingomyelinase (S-ASM): qHTS; Sphingomyelin phosphodiesterase (Homo sapiens), P17405; placental ASM, HMU-PC fluorogenic substrate, 60 min; Potency, µM (titrated, usually from 57.5 µM), for the others: top-dose activity change, negative = inhibition, most hits filed as inhibitors; hit rate 0.006% among 340,000; AID 504937, 2011; note: potency is the fitted concentration of half-maximal effect
Target sequence (P17405 47-631 limits assumed): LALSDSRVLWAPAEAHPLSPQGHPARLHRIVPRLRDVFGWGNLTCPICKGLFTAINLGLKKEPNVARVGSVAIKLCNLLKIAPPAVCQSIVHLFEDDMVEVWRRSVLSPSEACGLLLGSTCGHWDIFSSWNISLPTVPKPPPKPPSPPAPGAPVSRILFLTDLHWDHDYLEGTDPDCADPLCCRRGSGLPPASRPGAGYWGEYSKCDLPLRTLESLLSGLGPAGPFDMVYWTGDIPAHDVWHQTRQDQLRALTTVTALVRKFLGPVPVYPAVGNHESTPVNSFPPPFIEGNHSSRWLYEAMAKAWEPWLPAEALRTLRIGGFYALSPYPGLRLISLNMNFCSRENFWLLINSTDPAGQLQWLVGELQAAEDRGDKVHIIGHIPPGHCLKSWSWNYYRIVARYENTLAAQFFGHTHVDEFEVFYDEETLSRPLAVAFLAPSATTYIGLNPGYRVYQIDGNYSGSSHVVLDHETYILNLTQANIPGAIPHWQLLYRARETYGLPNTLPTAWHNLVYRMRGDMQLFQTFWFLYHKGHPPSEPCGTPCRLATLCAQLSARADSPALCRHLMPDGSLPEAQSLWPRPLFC
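Human placenta-derived ASM preincubated with compound 10 min at room temperature, then reacted with 9 uM (final) fluorogenic HMU-PC substrate for 60 min at 37 C. Stop solution raises pH to 10; fluorescence read at Ex 386/Em 447 nm.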
HepG2 tox = qHTS for Inhibitors of TGF-b: Cytotox Counterscreen; HepG2 CAGA-GFP viability, ATP luminescence, 18 h; Potency, µM (series often up to 46.1 µM), inactives show at the highest dose activity change, negative = cytotoxicity, most hits filed as cytotoxic; hit rate 0.76% among 410,000; AID 588856, 2011; note: potency is the fitted concentration of half-maximal effect
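CellTiter-Glo luminescence gave cytotoxicity after 18 hours at 37 degrees C. The cells were HepG2 CAGA-GFP in 1% FBS DMEM, stimulated with 500 pg/mL TGF-beta after compound addition. %Activity was normalised to no-cell wells (complete cell-killing) and DMSO (no toxicity), and curves were fitted and classified.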
TDP1 cell noCPT = qHTS for Inhibitors of human tyrosyl-DNA phosphodiesterase 1 (TDP1): qHTS in cells in absence of CPT; hit rate 15% among 420,000; Potency, µM (titrated, usually from 46.2 µM), inactives show at the top dose activity change, negative = growth inhibition, most hits filed as inhibitors; DT40 Tdp1-/- hTDP1 cells, no CPT, ATP luminescence, 48 h; AID 686978, 2013; note: potency is the fitted concentration of half-maximal effect; % is set by controls: 0 for no effect and ±100 for the full control effect; nearly all actives have a fitted effect of over 55% in size
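Seeded 400 DT40-hTDP1 cells/well (vehicle DMSO, no 20 nM CPT); pinned compounds; ≥48 hr at 37 °C; CellTiter-Glo luminescence as viability measure.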
TGFb inhibitor = qHTS for Inhibitors of TGF-b; Potency, µM (highest dose often 46.1 µM), without a hit: at the highest dose activity, negative = inhibition, usual class: inhibitors; hit rate 1.2% among 410,000; HepG2 CAGA-GFP TGF-b/SMAD3 reporter, GFP fluorescence, 18 h; TGF-beta stimulated, 500 pg/mL final; AID 588855, 2011; note: potency is the fitted concentration of half-maximal effect; % is set by controls: 0 for no effect and ±100 for the full control effect; nearly all actives have a fitted effect of over 65% in size
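HEPG2 CAGA-GFP reporter cells (1000/well, DMEM with 1% FBS) received compounds, then recombinant TGF-beta at 500 pg/mL final for 18 hours at 37 degrees C. Per-cell GFP summed per well was normalised to unstimulated and stimulated DMSO controls before curve fitting.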
* marks the source's active call; other numbers are inactive results; ? = inconclusive; . = not tested or not shown; [ ] = remark or other dose. Rows were chosen to be rich in hits. Some 19% of all compounds tested hit in one or more screens of this group. Unless noted, calls come from the whole dose curve; as a rule, active = well fitted curve in the direction sought with a large enough effect; inconclusive = small, poorly fitted or top-dose-only effect, or another doubt; inactive = no such curve, though single readings can be large; an effect the other way counts as inactive or inconclusive.

SMILES | IL-1B inflam inh | TDP1 cell CPT | ASM inhibitor | HepG2 tox | TDP1 cell noCPT | TGFb inhibitor
Nc1c2c(nc3ccc(Br)cc13)N(Cc1ccccc1)CC2 | ? | ? | 4% | -44% | 21µM* | ?
CCOc1ccccc1-n1nnc(-c2nsc(NC(=O)c3ccc(C)cc3)n2)c1C | . | ? | . | -42% | ? | ?
CCOCCCn1c(=N)c(C(=O)NC2CCCC2)cc2c(=O)n3cccc(C)c3nc21 | . | ? | . | -4% | 21µM* | 3%
Cc1ccc(-c2nnc(-c3ccc(NC(=O)Cc4cccs4)cc3)o2)cc1 | 18 | 15µM* | -2% | -37% | 18µM* | -26%
Cc1cc(C(=O)Nc2ccccc2-c2nc(CNC(=O)C3COc4ccccc4O3)c(C)o2)c(C)o1 (configuration not stated) | . | 5%[9.04 µM] | . | . | -20% | .
CCC(C)(C)NC(=O)C1CCN(S(=O)(=O)c2ccc3c(c2)CCCN3C(C)=O)CC1 | . | 3% | . | -1% | 0% | -21%
CC(/C=N/NC(=O)c1cc(-c2ccc(C)s2)[nH]n1)=C\c1ccccc1 | 17 | 8.2µM* | -1% | -59% | 2.6µM* | ?
Nc1nc(NCCO)nc(N2CCCCCC2)c1[N+](=O)[O-] | -17 | -5% | -7% | 1% | -4% | -12%
COCC(=O)Nc1cc(C(=O)N2CC3(C)CC2CC(C)(C)C3)c2c(c1)nc(-c1ccncc1)n2C (configuration not stated) | . | 12%[9.04 µM] | . | . | -3% | .
O=C(Cc1ccc2c(c1)OCCO2)Nc1cc(Cl)ccc1N1CCOCC1 | 22 | 16µM* | 3% | 5% | ? | 5%
Cc1cc(C=O)c(C)c2c1[nH]c1ccccc12 | -57* | ? | -2% | -23% | 21µM* | ?
CO[C@H]1C=CO[C@@]2(C)Oc3c(C)c(O)c4c(O)c(cc(O)c4c3C2=O)NC(=O)/C(C)=C\C=C/[C@H](C)[C@H](O)[C@@H](C)[C@@H](O)[C@@H](C)[C@H](OC(C)=O)[C@@H]1C | . | -4% | . | . | -12% | .
CCOc1ccc(S(=O)(=O)N2CCC(N3CCN(Cc4ccc(C)cc4)C(=O)C3=O)CC2)cc1 | . | -18% | . | 1% | -13% | -8%
CN(C)S(=O)(=O)c1cccc(N=C2SCCN2Cc2ccccc2)c1 | -9 | ? | 0% | 2% | 21µM* | 10%
O=S(=O)(c1ccc(F)cc1)N1CCC(c2nc3ccccc3[nH]2)CC1 | -14 | -26% | 0% | -20% | ? | ?
COc1ccc(NC(=O)c2ccc3c(=O)n4nc(Nc5ccccc5C)sc4nc3c2)cc1Cl | . | 7.3µM* | . | -9% | 5.8µM* | 9%
Cc1cccc(OCCC(=O)NO)c1 | . | 10µM* | . | . | 10µM* | .
CC(=O)N1N=C(c2ccc(Br)cc2)CC1c1cccc([N+](=O)[O-])c1 (configuration not stated) | -11 | ? | . | -18% | ? | -1%
CC(=O)N1c2ccc(S(=O)(=O)NCC3CCC(C(=O)NCc4ccco4)CC3)cc2CC1C (configuration not stated) | 41 | -23% | -1% | -4% | 6% | -3%
O=c1c2ccccc2n2c(-c3ccc(Cl)cc3)nnc2n1CCc1ccccc1 | . | ? | . | -7% | 18µM* | -38%
CC(C)c1ccc(OCC(O)CNC(C)c2ccccc2)cc1 (configuration not stated) | -85* | 16µM* | -4% | -109% | 16µM* | ?
Cn1c(=O)c2cc(C(=O)NC3CCCCCC3)sc2c2ccccc21 | . | ? | . | -33% | 18µM* | -5%
O=C(Nc1ccc(Br)cn1)c1cccc(-c2cc3ccccc3oc2=O)c1 | 17 | ? | 4% | -20% | ? | 13%
Cc1ccc(C(=O)C(C)OC(=O)c2cc(=O)[nH]c3ccccc23)cc1 (configuration not stated) | 6 | ? | 3% | 7% | -19% | ?
Cc1ccccc1S(=O)(=O)N1C[C@H]2CON(C)[C@H]2C[C@H]1c1cccc(-c2ccc(C#N)cc2)c1 | -11 | 21µM* | -4% | -10% | ? | -25%
SMILES | IL-1B inflam inh | TDP1 cell CPT | ASM inhibitor | HepG2 tox | TDP1 cell noCPT | TGFb inhibitor
CCN(C(=O)COC(=O)c1cc(-c2ccc(C)o2)nc2ccccc12)C1CCS(=O)(=O)C1 (configuration not stated) | ? | ? | 489% | 7% | ? | 1%
CCCCn1c(C(C)NC(=O)CC)nc2ccccc21 (configuration not stated) | 29 | 23µM* | 0% | -1% | 12µM* | -14%
CCN(CC)CCNC(=O)c1cc2c(-c3ccc(Cl)cc3)nn(C)c2s1 | -90* | ? | -10% | -65% | ? | 11µM*
COC(=O)c1ccc(N2C(=O)CC(SCC(=O)Nc3ccc(OC)cc3)C2=O)cc1 (configuration not stated) | 5 | 15µM* | 2% | 3% | 5.2µM* | 7%
Cc1ccccc1C(=O)Nc1ccnn1C1CCN(Cc2ccccn2)CC1 | -8 | -1% | 6% | -32% | -2% | -5%
CCOC(=O)N1CCc2c(sc(NC(C)=O)c2C(N)=O)C1 | -11 | -17% | 40% | -4% | -7% | -28%
COc1ccc2nc(SCC(=O)Nc3ccccc3)[nH]c2c1 | -21 | ? | -2% | 1% | -13% | 17%
CC(C)Cc1nc2sc3c(c2c(=O)n1N)CC(C)(C)OC3 | -4 | 18µM* | -1% | -7% | 10µM* | 0%
Nc1nonc1C(=O)NCCNC(=O)c1ccc(Cl)c(Cl)c1 | 44 | -3% | -4% | -6% | -17% | -4%
COc1cc(C(=O)Nc2ccc(-c3nnc(-c4ccco4)o3)cc2)cc(OC)c1OC | -4 | ? | -2% | 4% | ? | 0%
COc1ccc(S(=O)(=O)N(C)CC(=O)NC2CCCC2)cc1OC | 7 | 1% | 4% | -10% | -1% | ?
COc1ccc(/C=C2/CCCC(C(=O)C(F)(F)F)=C2O)cc1OC | ? | 23µM* | -15% | -4% | 18µM* | ?
COc1cc2c(cc1OC)C(COc1ccc(F)cc1)N(C(C)=O)CC2 (configuration not stated) | -10 | -15% | 3% | -2% | 0% | -4%
CCOC(=O)c1c(-c2ccc(OC)cc2)csc1NC(=O)CCN1C(=O)c2ccccc2C1=O | -18 | 16µM* | -1% | -24% | ? | -2%
Cc1ccc(C(=O)Nc2ncccc2O)o1 | 27 | -6% | 0% | -10% | ? | -8%

Assay outcomes (PubChem)
